HSF1 inhib: HSF1 inhibition. NIH3T3-HGL HSE-luciferase, MG132-induced, luminescence 8 h; hits give low values. activity change, negative = inhibition, % at 7.5 µM (by protocol). 300,000 compounds, 0.77% hits;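 active = more than half of replicate wells show activity change below -50%, luminescence cut by over half; inconclusive = some wells, but at most half, below -50%; inactive = no replicate well below -50%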;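 also: luciferase reports HSF-1 transcriptional activity via heat shock element; 0% = median of DMSO wells and -100% = zero luminescence signal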
AHR activator: human AHR activation. AHR-responsive luciferase reporter cells, luminescence. activation, % at 5 µM. 320,000 compounds, 2.5% hits. AID 2796; in the data active = activation above about 47%;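 also: 0% = vehicle wells and 100% = reference agonist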
Target sequence (P35869 whole entry, looked up): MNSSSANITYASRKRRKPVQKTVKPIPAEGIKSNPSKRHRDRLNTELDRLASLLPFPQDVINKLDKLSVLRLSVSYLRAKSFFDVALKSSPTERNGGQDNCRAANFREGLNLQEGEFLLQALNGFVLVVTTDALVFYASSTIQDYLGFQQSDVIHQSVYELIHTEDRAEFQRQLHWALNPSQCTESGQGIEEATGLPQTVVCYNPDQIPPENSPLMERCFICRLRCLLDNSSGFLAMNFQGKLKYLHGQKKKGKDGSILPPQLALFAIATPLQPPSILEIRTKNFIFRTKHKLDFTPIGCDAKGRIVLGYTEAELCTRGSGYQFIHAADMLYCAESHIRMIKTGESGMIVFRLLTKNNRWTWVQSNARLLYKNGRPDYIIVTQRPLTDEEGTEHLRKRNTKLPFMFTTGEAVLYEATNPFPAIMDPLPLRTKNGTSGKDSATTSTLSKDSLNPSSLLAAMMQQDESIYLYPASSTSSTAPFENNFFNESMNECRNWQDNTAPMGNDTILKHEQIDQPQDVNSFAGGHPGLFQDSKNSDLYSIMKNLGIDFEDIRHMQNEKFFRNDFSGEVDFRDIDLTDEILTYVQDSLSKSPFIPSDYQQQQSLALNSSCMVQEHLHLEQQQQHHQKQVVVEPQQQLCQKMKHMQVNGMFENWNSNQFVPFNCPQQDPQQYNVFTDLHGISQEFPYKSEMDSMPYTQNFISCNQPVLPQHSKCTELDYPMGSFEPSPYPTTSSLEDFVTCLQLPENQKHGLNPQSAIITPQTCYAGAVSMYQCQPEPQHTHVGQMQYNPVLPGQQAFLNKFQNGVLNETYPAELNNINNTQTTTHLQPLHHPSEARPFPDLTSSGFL
GAA850 FXN act: frataxin GAA850 promoter activation; activation, % at 6 µM; HEK293 lucGAA850 FXN promoter luciferase reporter, 24 h; percent of 10 µM SAHA response; 360,000 compounds, 0.56% hits;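 active = activation above the average of all compounds screened plus 3 SD, cutoff fixed separately per campaign, cut at about 7.5% in these data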;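 also: 0% = DMSO wells and 100% = 10 µM SAHA wells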
HSF1 activator: increases HSF-1 driven luciferase reporter signal. NIH3T3-HGL HSF-1 luciferase reporter, MG132, 8 h; 100% = twice DMSO control signal. activation, % at 9 µM. 300,000 compounds, 1.7% hits. AID 504408;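 active = mean replicate activation of at least 50% with a set share of replicates each reaching 50%; inconclusive = only one of those two conditions met; inactive = mean below 50% and too few replicates reaching it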;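 also: 0% = median of the neutral control wells and 100% = twice that signal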
NR0B1 inh: inhibits human nuclear receptor DAX1 | P51843 | HEK293 Gal4-DAX1 luciferase reporter, luminescence | inhibition, % at 6.75 µM | 340,000 compounds, 0.99% hits;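 active = inhibition above the mean over all tested compounds plus 3 SD, cut at about 4.2% in these data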;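 also: 0% = DAX1-transfected cells with DMSO and 100% = empty-vector control cells with DMSO; inhibition shows as a rise in luminescence from relieved DAX1 repression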
GAA30 counter: activates GAA30 frataxin promoter, counter-screen for GAA850 activators | HEK293 lucGAA30 FXN promoter luciferase, 24 h; DMSO = 0%, 5 µM ipriflavone = 100% | AID 588350 | shares compounds with GAA850 FXN act | activation, % at 6 µM | 1,900 compounds, 66% hits;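 active = mean activation above the mean of solvent-only control wells plus 3 SD, cut at about 22% in these data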;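 also: counterscreen of GAA850 promoter hits where activity marks nonselective or luminescence artifacts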
GAA850 confirm: confirmation of GAA850 frataxin (FXN) promoter activators; shares compounds with GAA850 FXN act; activation, % at 6 µM; HEK293 lucGAA850 FXN promoter luciferase reporter, 24 h; 100% = activation by SAHA; AID 588351; 1,900 compounds, 86% hits;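 active = mean activation above a set limit taken from the primary screen, cut at about 8% in these data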;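 also: 0% = DMSO wells and 100% = 10 µM SAHA wells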
* hit, by the source's call; u = inconclusive; x = not tested or not shown. Hits are enriched below; roughly 5.4% of the tested compounds scored in any of these assays.

SMILES	HSF1 inhib	AHR activator	GAA850 FXN act	HSF1 activator	NR0B1 inh	GAA30 counter	GAA850 confirm
Cc1noc(C)c1NC(=O)N(C)C[C@@H]1Oc2ccc(NC(=O)Cc3cn(C)c4ccccc34)cc2CC(=O)N([C@H](C)CO)C[C@@H]1C	x	14	1	x	0	x	x
O=C(Nc1cccc2cccnc12)c1cccc2ccccc12	x	7	2	x	1	x	x
O=C1C=CC(=C(c2ccc(O)cc2)c2ccc(O)cc2)C=C1	x	-3	8.6*	x	-2	29*	37*
O=C(O)[C@@H]1CCCN1S(=O)(=O)c1cccc2cccnc12	x	-3	1	x	1	x	x
CCc1ccc(NC(=O)CS(=O)CC(=O)Nc2ccc(-n3cnnn3)c(C)c2)cc1 (stereo unspecified)	7	2	-1	2	0	x	x
Cc1ccc(NC(=S)N/N=C/c2ccc([N+](=O)[O-])s2)cc1	40	10	11*	u	-2	-97	-29
Cc1ccc(N2C(=O)N3[C@H](c4ccc(F)cc4)[C@@H]4C(=O)N(C5CCCCC5)C(=O)[C@@H]4[C@]3(C)C2=O)cc1	1	3	13*	12	0	20	5
CC(C)(C)c1csc(NC(=O)CS(=O)(=O)c2ccccc2)n1	5	3	7.9*	5	2	51*	15*
CCOC(=O)c1sc(N/N=C/c2ccccc2)nc1C	-2	61*	7.6*	-6	2	134*	40*
CCOC(=O)C(CC)n1cnc2c(nnn2-c2ccc(F)cc2)c1=O (stereo unspecified)	-4	2	19*	-8	0	2	4
CC(C)(C)NC(=O)CSc1nc2cc(S(=O)(=O)N3CCCCC3)ccc2o1	x	-1	0	x	-1	x	x
CC(C)c1ccc(/C=N/n2c(COc3ccccc3)n[nH]c2=S)cc1	-5	0	2	-1	2	x	x
CC1=CC(C)(C)Nc2ccc(OC(=O)CCN3C(=O)c4ccccc4C3=O)cc21	-1	-7	11*	-1	-1	-16	23*
COc1ccccc1NC(=O)c1ccc(NS(=O)(=O)c2cccc3cccnc23)cc1	10	15	8.6*	3	-2	16	9.8*
CCc1ccc(OCc2ccc(C(=O)OC)o2)cc1	28	4	7.6*	41	4	78*	28*
COc1ccc(-c2cc(C(F)(F)F)nc(S(=O)(=O)CCCC(=O)Nc3cccc(O)c3)n2)cc1OC	186	x	9.3*	260*	x	40*	32*
CC(C)OP(=O)(OC(C)C)C(O)c1cccc([N+](=O)[O-])c1 (stereo unspecified)	-3	1	2	-4	3	x	x
C=CCn1c2ccccc2c(=O)c2cc(C#CC[C@@H](C)O)ccc21	x	41	11*	x	0	127*	44*
CC(C)Oc1ccc(C(=O)Nc2cccc3cccnc23)cc1	-7	47	2	10	-1	x	x
CC(=O)Nc1ccc(S(=O)(=O)N2CCN(C(=O)c3ncoc3-c3cccc(C)c3)CC2)cc1	2	11	3	9	-2	x	x
N#C/C(=C/c1ccc(N2CCCCC2)o1)c1cccc(F)c1	128	0	15*	172*	1	106*	41*
COc1ccc(CNC(=O)CCS(=O)(=O)c2ccc3c(c2)CC(C)N3C(=O)C2CC2)cc1 (stereo unspecified)	4	-1	3	6	0	x	x
N#Cc1ccc(/C=C(\C(=O)C(=O)O)c2ccc3ccccc3n2)cc1	30	20	8.3*	34	6.0*	132*	43*
O=C(N/N=C/c1ccc([N+](=O)[O-])o1)C(O)c1ccccc1 (stereo unspecified)	19	0	4	13	-4	x	x
CC(=O)Nc1ccc(S(=O)(=O)N(C)CC(=O)OCC(=O)N2CCCC2=O)cc1	0	1	-1	0	1	x	x
SMILES	HSF1 inhib	AHR activator	GAA850 FXN act	HSF1 activator	NR0B1 inh	GAA30 counter	GAA850 confirm
CCCc1ccc(OCc2ccc(C(=O)N3CCSCC3)o2)cc1	11	8	7.6*	16	0	100*	38*
O=C(CCn1c(=O)c2sccc2n(CC(=O)NCc2ccco2)c1=O)NCc1ccccc1	-1	7	-2	-4	0	x	x
COc1ccc(C=NNC(=S)NN=Cc2ccc(OC)c(OC)c2)cc1OC	x	x	8.7*	x	4	87*	31*
Cc1cc(C)n(-c2nc(NCCCO)c3c4c(sc3n2)CCCC4)n1	-10	47	6	0	-1	x	x
CC[C@H](C)[C@H](NS(=O)(=O)c1ccc(C)cc1)C(=O)N1CCC(C(=O)N[C@@H](C)C(=O)O)CC1	-2	2	1	-9	0	x	x
CC[C@@]1(C(=O)OC)N[C@H](CN(C)C(=O)COc2ccccc2)[C@@H]2C(=O)N(Cc3ccccc3)C(=O)[C@@H]21	x	-2	9.5*	x	-1	18	7
Cc1nn(CCOc2ccccc2)c(=O)n1-c1c(F)cccc1F	14	11	4	47	3	x	x
COc1cc(OC)c(OC)cc1C=Cc1ccc2ccccc2n1	x	x	8.9*	x	-1	67*	30*
CS(=O)(=O)Nc1ccc2[nH]c(=O)[nH]c2c1	1	1	-1	2	1	x	x
O=c1/c(=C\c2cccn2-c2ccccc2)sc2nc3ccccc3n12	x	x	2	x	3	x	x
O=C(NCc1ccccc1)c1nc(S(=O)(=O)Cc2ccccc2)ncc1Cl	174	1	17*	147*	-2	9	28*
Cc1cccc2cc(CN(C(=O)c3cnccn3)C3CCCCC3)c(Cl)nc12	6	-1	7.6*	-1	0	11	5
COc1cc(CC(=O)N(C)CC(=O)Nc2cc(C)ccc2C)cc(OC)c1OC	-5	-1	0	-9	3	x	x
Cn1cc(CN2CCCC(CNC(=O)c3ccc4c(c3)OCO4)C2)c2ccccc21 (stereo unspecified)	-3	13	11*	-7	1	21	13*
O=C(C1CC=CCC1)N1CCN(S(=O)(=O)c2ccc(F)cc2)CC1 (stereo unspecified)	x	x	4	x	-1	x	x
Cc1csc(NC(=O)c2cc(-c3ccccc3)nc3ccccc23)n1	5	32	0	-7	-2	x	x
C/C(=N\NC(=O)COc1ccc(C(C)(C)C)cc1)c1cc2ccccc2o1	8	44	9.5*	14	0	105*	39*
CCC(=O)N1CCN(c2ccc(NC(=O)c3ccc([N+](=O)[O-])o3)cc2Cl)CC1	115	x	9.3*	128*	-2	42*	26*
CCOc1ccc2c(c1)c(N=Nc1cccc(C(=O)O)c1)c(O)n2C	-6	8	8.8*	1	-2	107*	38*

Compound activity as filed in PubChem.
